Here are results for 13 molecules from PubChem BioAssay (NCATS).

Test [1] can be described thus: P-glycoprotein substrates identified in KB-8-5-11 adenocarcinoma cell line, qHTS therapeutic library screen (AID 1346987). Also: nearly all actives have a fitted effect of over 65% in size. To be noted: KB-8-5-11 (P-gp overexpressing) viability, CellTiter-Glo, 72 h; series mostly up to 44.5 µM. The method in brief: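 KB-8-5-11: colchicine-selected sub-line of KB-3-1 over-expressing P-gp; assay medium lacked colchicine. 72 h drug exposure at 37 degree C, CellTiter-Glo.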

Test [2] can be described thus: Natriuretic polypeptide receptor (hNpr1) antagonism - Pilot counterscreen GloSensor control cell line (AID 1347045; calls by dose curve). To be noted: HEK293 cGMP GloSensor cells, SNP-stimulated luminescence, 20 min; series mostly up to 38.3 µM. The procedure, abridged: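 HEK293 cells carrying the GloSensor cGMP sensor (GIP/pGS-40F) were loaded with 2% GloSensor reagent for 2 h, exposed to compounds for 30 min, and then stimulated with 50 uM sodium nitroprusside for 20 min at room temperature.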
Background: The purpose of a counterscreen is to sort out artefacts and off-target activity.

The target in test [3] is Atrial natriuretic peptide receptor 2 (Homo sapiens) (UniProt P20594). The test can be described thus: Natriuretic polypeptide receptor (hNpr2) antagonism - Pilot subtype selectivity assay (AID 1347050; calls by dose curve). To be noted: NPR2-expressing cells, cGMP antagonist-mode read-out; series mostly up to 38.3 µM. The procedure, abridged: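 Pilot selectivity screen against hNpr2: HEK293 cGMP-sensor cells are treated with LOPAC1280 compounds, then with hNppC peptide at 1 nM final. The cGMP-driven luminescence change over 20 min at room temperature is the read-out.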

In test [4] the target is T1, Tyrosine-protein phosphatase non-receptor type substrate 1 (Homo sapiens) + Leukocyte surface antigen CD47 (Homo sapiens) (UniProt P78324+Q08722). Nature of the test: CD47-SIRPalpha protein protein interaction - LANCE assay qHTS validation (AID 1347057; active = well fitted curve in the direction sought with a large enough effect in the signal ratio, with a control signal flat, not every such curve was filed as active; the % refers to the signal ratio). To be noted: Recombinant CD47-His / biotin-SIRPalpha, TR-FRET ratio; series mostly up to 38.3 µM. The method in brief:
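First, His-tagged CD47 and Eu-labelled anti-His antibody met the compound for 30 min; next, site-specifically biotinylated SIRPalpha was added for 30 min; finally streptavidin-APC was added before reading the TR-FRET ratio.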
Background: TR-FRET usually uses a lanthanide donor and a delayed reading to cut background.

In test [5] the target is T1, Tyrosine-protein phosphatase non-receptor type substrate 1 (Homo sapiens) + Leukocyte surface antigen CD47 (Homo sapiens). Nature of the test: CD47-SIRPalpha protein protein interaction - HTRF assay qHTS validation (AID 1347058; active = well fitted curve in the direction sought with a large enough effect in the signal ratio, not every such curve was filed as active; the % refers to the signal ratio;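 also: recombinant soluble extracellular CD47 with His tag and biotinylated SIRPalpha domains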). To be noted: TR-FRET HTRF CD47-His / biotin-SIRPalpha binding, ratio 665/615; series mostly up to 38.3 µM. The method in brief:
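TR-FRET read (Ch1/Ch2 ratio) of soluble extracellular CD47 and Avi-biotinylated SIRPalpha domains in PBS pH 7.4 with 0.05% IGEPAL; 7-point compound titration. Sequential 30 min room-temperature steps; non-biotinylated SIRPalpha as control inhibitor.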

The target is the same in test [6]. Nature of the test: CD47-SIRPalpha protein protein interaction - Alpha assay qHTS validation (AID 1347059).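 Also: bead proximity luminescence from CD47 binding SIRPalpha after compound preincubation with SIRPalpha.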 To be noted: AlphaScreen CD47-His/biotin-SIRPalpha binding, LOPAC; series mostly up to 38.3 µM. The method in brief:
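Binding is measured by AlphaScreen proximity: Ni-NTA acceptor beads capture His-CD47, streptavidin donor beads capture biotin-SIRPalpha. Each of three additions (SIRPalpha with compound, CD47, beads) incubates 30 min at room temperature protected from light.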
(Quantitative high-throughput screening tests each substance at several concentrations.)

Test [7] concerns the target Parathyroid hormone/parathyroid hormone-related peptide receptor (Homo sapiens) (UniProt Q03431). Nature of the test: qHTS for PTHR1 Agonists: Optimization Screen against the NCGC LOPAC library (AID 1347079).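 Also: GloSensor cAMP luminescence in HEK-293 GP2 cells expressing human PTHR1 with IBMX.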 To be noted: HEK293 GP2 PTHR1 GloSensor cAMP luminescence, 1 h; series mostly up to 57.1 µM. The procedure, abridged:
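Compounds were tested across a qHTS titration. PTHR1-expressing GP2 cells report cAMP rises via GloSensor luminescence after 1 hr compound exposure at 37C with IBMX present.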

A short description of test [8]: qHTS of pediatric cancer cell lines to identify multiple opportunities for drug repurposing: Primary screen for TC32 cells (AID 1347089). Also: nearly all actives have a fitted effect of over 60% in size. To be noted: TC32 Ewing sarcoma viability, CellTiter-Glo luminescence, 48 h; series mostly up to 45.8 µM. The method in brief: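 Measured quantity: luminescence from CellTiter-Glo, reflecting metabolically active TC32 cells following 48 h of compound. Curves came straight from multi-point titrations, with 8 or 11 points in primary and 11 in confirmatory screening.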

Test [9] can be described thus: qHTS of pediatric cancer cell lines to identify multiple opportunities for drug repurposing: Primary screen for DAOY cells (AID 1347090). Also: nearly all actives have a fitted effect of over 55% in size. To be noted: DAOY medulloblastoma viability, CellTiter-Glo luminescence, 48 h; series mostly up to 46 µM. The method in brief:
(§1)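 Cell viability, CellTiter-Glo luminescence; 500-1,000 cells/well, 8- or 11-point titration, 48 h compound exposure at 37 degrees C, 5% CO2. Controls: DMSO neutral, bortezomib 2.3 µM final as positive.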

Test [10] can be described thus: qHTS of pediatric cancer cell lines to identify multiple opportunities for drug repurposing: Primary screen for SJ-GBM2 cells (AID 1347091). To be noted: SJ-GBM2 viability, CellTiter-Glo luminescence, 48 h; series mostly up to 46 µM. The method in brief:
as §1

Test [11] is described as follows: qHTS of pediatric cancer cell lines to identify multiple opportunities for drug repurposing: Primary screen for A673 cells (AID 1347092). Also: nearly all actives have a fitted effect of over 45% in size. To be noted: A673 Ewing sarcoma viability, CellTiter-Glo ATP luminescence, 48 h; series mostly up to 46 µM. The method in brief: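 Cells are plated, rested 5 h, dosed by pintool, incubated 48 h, then lysed with CellTiter-Glo and read by luminescence. DMSO is the neutral control; bortezomib at 2.3 uM final is the positive control.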

A short description of test [12]: qHTS of pediatric cancer cell lines to identify multiple opportunities for drug repurposing: Primary screen for SK-N-MC cells (AID 1347093). To be noted: SK-N-MC viability, CellTiter-Glo luminescence, 48 h; series mostly up to 46 µM. The method in brief: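 Metabolically active cells were quantified by ATP-dependent luminescence (CellTiter-Glo, 15 min at room temperature) following 48 h treatment. Cells had been plated at 500-1,000 per well and settled for 5 h beforehand.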

The nature of test [13]: qHTS of pediatric cancer cell lines to identify multiple opportunities for drug repurposing: Primary screen for BT-37 cells (AID 1347094). To be noted: BT-37 viability, CellTiter-Glo luminescence, 48 h; series mostly up to 57.3 µM. The method in brief:
(§2)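 500-1,000 cells/well; 5 h pre-incubation 37 °C/5% CO2; compound pinned; 48 h; CellTiter-Glo, 15 min RT; luminescence. MIPE 11-pt from 0.78 nM, NPC 8-pt from 0.59 nM final. Bortezomib 2.3 µM final as positive control.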

Test [14] in a line: qHTS of pediatric cancer cell lines to identify multiple opportunities for drug repurposing: Primary screen for NB-EBc1 cells (AID 1347095). To be noted: NB-EBc1 neuroblastoma viability, CellTiter-Glo luminescence, 48 h; series mostly up to 46 µM. The method in brief: as §2
Test [15] can be described thus: qHTS of pediatric cancer cell lines to identify multiple opportunities for drug repurposing: Primary screen for U-2 OS cells (AID 1347096). Also: nearly all actives have a fitted effect of over 50% in size. To be noted: U-2 OS viability, CellTiter-Glo luminescence, 48 h; series mostly up to 46 µM. The procedure, abridged:
(§3)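 Cells (500-1,000/well) rested 5 h, then received compounds for 48 h; metabolically active cells were measured by CellTiter-Glo luminescence. Final concentrations spanned up to 46 µM (MIPE, 11-point) or 0.59 nM-46 µM (NPC, 8-point) in primary screens, 11-point in follow-ups.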

A short description of test [16]: qHTS of pediatric cancer cell lines to identify multiple opportunities for drug repurposing: Primary screen for Saos-2 cells (AID 1347097). Also: nearly all actives have a fitted effect of over 40% in size. To be noted: Saos-2 viability, CellTiter-Glo ATP luminescence, 48 h; series mostly up to 46 µM. The procedure, abridged:
as §2

A short description of test [17]: qHTS of pediatric cancer cell lines to identify multiple opportunities for drug repurposing: Primary screen for SK-N-SH cells (AID 1347098). Also: nearly all actives have a fitted effect of over 65% in size. To be noted: SK-N-SH viability, CellTiter-Glo luminescence, 48 h; series mostly up to 57 µM. The method in brief: as §3
Test [18] is described as follows: qHTS of pediatric cancer cell lines to identify multiple opportunities for drug repurposing: Primary screen for NB1643 cells (AID 1347099). Also: nearly all actives have a fitted effect of over 50% in size. To be noted: NB1643 neuroblastoma viability, CellTiter-Glo luminescence, 48 h; series mostly up to 46 µM. The procedure, abridged:
as §2

Test [19] in a line: qHTS of pediatric cancer cell lines to identify multiple opportunities for drug repurposing: Primary screen for LAN-5 cells (AID 1347100). To be noted: LAN-5 neuroblastoma viability, CellTiter-Glo luminescence, 48 h; series mostly up to 46 µM. The procedure, abridged:
as §3

Molecules are shown by their SMILES. Results filed as inconclusive are left out. A call without a number means that no potency is given here. Activity calls are given as the source filed them. Unless noted, calls follow the shape of the dose curve; as a rule, active = well fitted curve in the direction sought with a large enough effect; inconclusive = small, poorly fitted or top-dose-only effect, or another doubt; inactive = no such curve, though single readings can be large; an effect the other way counts as inactive or inconclusive.

T1 sequence (P78324 whole entry, looked up): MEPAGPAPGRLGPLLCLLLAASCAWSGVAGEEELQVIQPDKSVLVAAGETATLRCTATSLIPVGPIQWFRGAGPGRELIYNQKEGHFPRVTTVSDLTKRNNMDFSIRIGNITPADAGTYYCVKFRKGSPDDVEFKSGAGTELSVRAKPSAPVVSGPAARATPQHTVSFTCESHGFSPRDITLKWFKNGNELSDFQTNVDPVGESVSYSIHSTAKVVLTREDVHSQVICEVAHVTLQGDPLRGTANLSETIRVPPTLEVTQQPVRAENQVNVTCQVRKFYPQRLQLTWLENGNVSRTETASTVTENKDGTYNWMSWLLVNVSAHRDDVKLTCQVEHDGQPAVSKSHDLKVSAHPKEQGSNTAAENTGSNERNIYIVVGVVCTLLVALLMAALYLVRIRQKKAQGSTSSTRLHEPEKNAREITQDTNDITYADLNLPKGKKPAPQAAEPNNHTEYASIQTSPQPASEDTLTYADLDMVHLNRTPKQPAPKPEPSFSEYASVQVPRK
T1 sequence (Q08722 whole entry, looked up): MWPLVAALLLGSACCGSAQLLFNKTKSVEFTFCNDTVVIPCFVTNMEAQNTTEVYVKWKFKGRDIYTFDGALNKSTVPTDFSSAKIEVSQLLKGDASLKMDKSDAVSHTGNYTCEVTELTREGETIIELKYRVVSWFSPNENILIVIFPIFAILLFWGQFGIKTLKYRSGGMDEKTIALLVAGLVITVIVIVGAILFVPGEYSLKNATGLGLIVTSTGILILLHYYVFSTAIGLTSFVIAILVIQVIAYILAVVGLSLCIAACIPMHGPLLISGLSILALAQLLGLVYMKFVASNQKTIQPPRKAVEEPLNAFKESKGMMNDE
Chain of Parathyroid hormone/parathyroid hormone-related peptide receptor (Homo sapiens) (Q03431 whole entry, looked up): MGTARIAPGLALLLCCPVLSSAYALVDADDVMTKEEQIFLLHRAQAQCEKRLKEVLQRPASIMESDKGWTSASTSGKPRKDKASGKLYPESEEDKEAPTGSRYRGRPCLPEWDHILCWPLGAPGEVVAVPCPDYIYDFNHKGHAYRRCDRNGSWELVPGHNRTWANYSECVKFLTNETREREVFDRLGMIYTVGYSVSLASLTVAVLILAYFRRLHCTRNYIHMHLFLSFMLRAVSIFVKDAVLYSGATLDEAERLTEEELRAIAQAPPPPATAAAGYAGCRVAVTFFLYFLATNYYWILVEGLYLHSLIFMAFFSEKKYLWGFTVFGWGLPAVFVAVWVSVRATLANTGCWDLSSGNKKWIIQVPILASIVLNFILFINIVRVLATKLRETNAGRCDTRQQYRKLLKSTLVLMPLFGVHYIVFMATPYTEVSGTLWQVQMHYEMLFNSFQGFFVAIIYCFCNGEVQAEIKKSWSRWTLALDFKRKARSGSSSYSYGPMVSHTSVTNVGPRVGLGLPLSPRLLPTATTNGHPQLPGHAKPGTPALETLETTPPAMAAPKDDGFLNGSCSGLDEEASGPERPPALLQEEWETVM
Chain of Atrial natriuretic peptide receptor 2 (Homo sapiens) (P20594 whole entry, looked up): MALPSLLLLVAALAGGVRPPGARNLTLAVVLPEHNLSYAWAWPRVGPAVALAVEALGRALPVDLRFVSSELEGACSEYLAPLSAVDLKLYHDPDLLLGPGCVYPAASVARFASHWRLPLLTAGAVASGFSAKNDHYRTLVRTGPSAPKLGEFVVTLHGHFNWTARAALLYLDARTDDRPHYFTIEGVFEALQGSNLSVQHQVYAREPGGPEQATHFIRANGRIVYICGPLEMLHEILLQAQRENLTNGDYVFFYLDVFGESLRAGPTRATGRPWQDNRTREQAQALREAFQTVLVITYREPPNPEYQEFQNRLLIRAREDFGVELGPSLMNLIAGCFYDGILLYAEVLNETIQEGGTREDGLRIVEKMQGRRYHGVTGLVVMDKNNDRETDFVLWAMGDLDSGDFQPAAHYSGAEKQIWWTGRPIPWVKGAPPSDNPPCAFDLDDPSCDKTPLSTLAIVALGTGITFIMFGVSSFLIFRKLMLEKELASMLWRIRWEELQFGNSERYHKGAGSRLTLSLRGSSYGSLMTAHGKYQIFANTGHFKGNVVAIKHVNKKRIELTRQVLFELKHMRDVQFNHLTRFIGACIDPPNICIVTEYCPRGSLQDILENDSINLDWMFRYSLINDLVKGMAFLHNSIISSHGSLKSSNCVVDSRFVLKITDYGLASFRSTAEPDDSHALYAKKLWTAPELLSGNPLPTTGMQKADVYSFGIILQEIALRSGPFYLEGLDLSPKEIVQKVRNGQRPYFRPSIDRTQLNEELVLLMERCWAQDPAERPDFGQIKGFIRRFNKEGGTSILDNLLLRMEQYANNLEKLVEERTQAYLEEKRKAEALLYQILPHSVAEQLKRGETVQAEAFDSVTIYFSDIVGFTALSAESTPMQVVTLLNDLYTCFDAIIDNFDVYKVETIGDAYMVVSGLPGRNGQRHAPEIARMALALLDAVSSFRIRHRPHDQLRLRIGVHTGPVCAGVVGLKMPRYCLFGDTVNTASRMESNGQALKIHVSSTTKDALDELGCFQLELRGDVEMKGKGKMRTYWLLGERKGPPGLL

With `O=C(O)CCc1cc2ccoc2cc1O[C@@H]1O[C@H](CO[C@@H]2OC[C@](O)(CO)[C@H]2O)[C@@H](O)[C@H](O)[C@H]1O`, in test [1], the Potency result is “inactive”.
The same measure, in the same setting: in the case of `C1CCN2CC3C[C@@H](CN4CCCC[C@@H]34)[C@H]2C1` it was “inactive”; in that of `CC(C)=CCc1ccc(Oc2c(O)cc(C)cc2CO)c(C(=O)O)c1O`, “inactive”.
In the case of `O=C(O)c1cnn(-c2nc3cc(OC(F)(F)F)c(Cl)cc3[nH]2)c1`, the Potency entry in test [1] is “inactive”.
Consider `COC1C=C([C@@H]2CC=C3[C@@]4(C)C(CC[C@]32C)[C@@]2(C)C=CC(=O)C(C)(C)C2C[C@H]4OC(C)=O)C(=O)O1` (stereo partly specified), for which the Potency result in test [1] was “inactive”.
In the case of `CN1Cc2c(N)cccc2C(c2ccccc2)C1` (stereo unspecified), the Potency result in test [1] was “inactive”. Besides, the molecule was classed as inactive in [2], in test [3], in test [4], in test [5], in test [6] and in test [7]. For the same molecule, the molecule was classed as inactive in test [8], in test [9], in test [10], in test [11], in test [12] and in [13]. Besides, the molecule was classed as inactive in test [14], in [15], in test [16], in test [17], in test [18] and in test [19].
Consider `CN1C(=O)c2ccccc2-n2c(nc3ccccc3c2=O)/C1=C/c1ccccc1`, for which the Potency entry in test [1] was “inactive”.
The same measure, in the same setting: the same measure for `Nc1nonc1C(=Nc1ccc(F)c(Cl)c1)NO`: “inactive”; for `O=S(=O)(O)O`: “inactive”.
On the same count and under the same terms, in the case of `C[C@]12CC[C@@H]3c4ccc(O[C@@H]5O[C@H](C(=O)O)[C@@H](O)[C@H](O)[C@H]5O)cc4CC[C@H]3[C@@H]1CCC2=O` it was “inactive”.
Same read-out and setting: the same measure for `CCc1c(CC(N)=O)c2cc(OCCCP(=O)(O)O)ccc2n1Cc1ccccc1`: “inactive”; for `CC1(C)OC(=O)C(OCC2CC2)=C1c1ccc(S(C)(=O)=O)cc1`: “inactive”.
In the case of `C[C@H]1CC[C@@]2(OC1)O[C@H]1CC3C4CC=C5C[C@H](O)C[C@@H](O[C@@H]6O[C@@H](C)[C@H](O)[C@@H](O)[C@H]6O[C@@H]6O[C@@H](C)[C@H](O)[C@@H](O)[C@H]6O)[C@]5(C)C4CC[C@]3(C)[C@H]1[C@@H]2C` (stereo partly specified), the Potency result in test [1] was “inactive”.
